The supplement of paper PMC11732987, “Enantioselective OTUD7B fragment discovery through chemoproteomics screening and high-throughput optimisation” (Communications Chemistry, 2025)

Columns and labels:
Test in all cases: log2 ratio of Biotin-Ahx-Ub-VS probe labelling (fragment/DMSO); higher = less target engagement (more negative = stronger competition), active = hit call of the paper (q ≤ 0.05, log2 ratio ≤ -1)
Conditions in all cases: compound concentration: 200 uM; treatment time: 3 h
ALG13 = biological target: T1, ALG13 (UniProt Q9NP73)
T1 sequence (whole entry): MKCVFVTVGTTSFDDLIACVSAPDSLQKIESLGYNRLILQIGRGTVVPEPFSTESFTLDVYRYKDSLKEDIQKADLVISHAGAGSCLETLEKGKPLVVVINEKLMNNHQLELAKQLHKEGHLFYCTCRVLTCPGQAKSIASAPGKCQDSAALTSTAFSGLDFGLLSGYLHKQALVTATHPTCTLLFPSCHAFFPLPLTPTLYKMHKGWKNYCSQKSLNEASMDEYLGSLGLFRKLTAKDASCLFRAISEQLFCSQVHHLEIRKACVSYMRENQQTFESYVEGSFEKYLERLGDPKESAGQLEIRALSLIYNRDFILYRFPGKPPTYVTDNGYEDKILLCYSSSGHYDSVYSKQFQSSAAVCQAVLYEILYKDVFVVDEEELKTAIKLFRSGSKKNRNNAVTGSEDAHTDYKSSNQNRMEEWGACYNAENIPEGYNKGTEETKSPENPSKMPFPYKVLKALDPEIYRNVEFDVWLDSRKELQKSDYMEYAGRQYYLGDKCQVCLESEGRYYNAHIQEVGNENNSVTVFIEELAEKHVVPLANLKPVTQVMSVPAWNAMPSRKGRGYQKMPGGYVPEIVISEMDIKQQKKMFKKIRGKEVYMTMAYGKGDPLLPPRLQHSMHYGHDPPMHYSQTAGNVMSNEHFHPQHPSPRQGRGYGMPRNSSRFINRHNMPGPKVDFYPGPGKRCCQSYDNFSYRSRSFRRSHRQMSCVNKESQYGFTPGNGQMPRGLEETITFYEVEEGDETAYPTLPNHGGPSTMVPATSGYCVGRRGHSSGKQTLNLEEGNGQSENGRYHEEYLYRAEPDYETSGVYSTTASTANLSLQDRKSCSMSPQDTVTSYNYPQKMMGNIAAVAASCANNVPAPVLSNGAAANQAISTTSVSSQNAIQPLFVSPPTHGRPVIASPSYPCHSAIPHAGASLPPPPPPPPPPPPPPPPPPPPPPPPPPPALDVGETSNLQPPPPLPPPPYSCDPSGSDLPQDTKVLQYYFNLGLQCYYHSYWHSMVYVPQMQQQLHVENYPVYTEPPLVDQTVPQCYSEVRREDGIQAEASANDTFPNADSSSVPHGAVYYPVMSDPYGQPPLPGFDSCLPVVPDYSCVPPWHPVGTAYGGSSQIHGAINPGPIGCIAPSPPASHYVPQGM
Method in brief: (§1)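 Fragment (200 µM) or vehicle was incubated for 3 h with triplicate HEK293T lysate samples of 495 µg, which were then treated with Biotin-Ahx-Ub-VS at 0.5 µM final for 1 h. Labelled DUBs were enriched on NeutrAvidin, digested with LysC and trypsin, and analysed by diaPASEF LC-MS/MS. Values are average log2 fragment/vehicle ratios from an unpaired t-test on global-median-normalised Spectronaut label-free quantities, using proteins with ≥2 unique peptides.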

ATXN3 = ATXN3 (UniProt P54252)
Chain of ATXN3 (P54252 whole entry): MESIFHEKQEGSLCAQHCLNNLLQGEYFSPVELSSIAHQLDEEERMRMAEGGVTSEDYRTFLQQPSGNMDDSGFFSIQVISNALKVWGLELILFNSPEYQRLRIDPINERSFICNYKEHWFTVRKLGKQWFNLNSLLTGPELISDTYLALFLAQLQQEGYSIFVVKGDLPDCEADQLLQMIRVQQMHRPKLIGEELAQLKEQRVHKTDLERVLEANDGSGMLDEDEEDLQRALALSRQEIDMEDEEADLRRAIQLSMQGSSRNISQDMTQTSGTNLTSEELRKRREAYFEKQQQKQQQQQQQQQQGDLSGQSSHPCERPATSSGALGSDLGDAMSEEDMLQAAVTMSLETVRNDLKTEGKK
Method in brief: as §1

BAP1 = biological target: T2, BAP1 (UniProt Q92560)
T2 sequence (whole entry): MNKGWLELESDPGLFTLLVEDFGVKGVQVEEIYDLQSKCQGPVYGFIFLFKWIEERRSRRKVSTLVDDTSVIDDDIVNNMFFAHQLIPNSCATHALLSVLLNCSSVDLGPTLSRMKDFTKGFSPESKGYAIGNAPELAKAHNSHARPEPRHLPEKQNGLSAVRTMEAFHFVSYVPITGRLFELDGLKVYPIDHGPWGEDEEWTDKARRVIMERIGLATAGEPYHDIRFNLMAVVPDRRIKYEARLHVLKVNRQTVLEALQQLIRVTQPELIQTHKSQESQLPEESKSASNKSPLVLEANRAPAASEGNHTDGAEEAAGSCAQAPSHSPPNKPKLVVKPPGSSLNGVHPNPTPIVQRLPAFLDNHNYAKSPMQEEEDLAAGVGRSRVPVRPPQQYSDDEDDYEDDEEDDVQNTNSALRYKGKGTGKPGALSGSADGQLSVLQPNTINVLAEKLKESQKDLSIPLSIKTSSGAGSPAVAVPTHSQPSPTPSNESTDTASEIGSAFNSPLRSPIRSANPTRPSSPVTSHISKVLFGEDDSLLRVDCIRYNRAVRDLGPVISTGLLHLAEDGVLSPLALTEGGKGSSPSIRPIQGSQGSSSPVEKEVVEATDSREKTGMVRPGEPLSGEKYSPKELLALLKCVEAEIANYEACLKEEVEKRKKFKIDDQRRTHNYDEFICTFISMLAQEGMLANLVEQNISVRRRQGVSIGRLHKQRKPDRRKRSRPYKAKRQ
Method in brief: as §1

EIF3F = EIF3F (UniProt O00303)
Chain of EIF3F (O00303 whole entry): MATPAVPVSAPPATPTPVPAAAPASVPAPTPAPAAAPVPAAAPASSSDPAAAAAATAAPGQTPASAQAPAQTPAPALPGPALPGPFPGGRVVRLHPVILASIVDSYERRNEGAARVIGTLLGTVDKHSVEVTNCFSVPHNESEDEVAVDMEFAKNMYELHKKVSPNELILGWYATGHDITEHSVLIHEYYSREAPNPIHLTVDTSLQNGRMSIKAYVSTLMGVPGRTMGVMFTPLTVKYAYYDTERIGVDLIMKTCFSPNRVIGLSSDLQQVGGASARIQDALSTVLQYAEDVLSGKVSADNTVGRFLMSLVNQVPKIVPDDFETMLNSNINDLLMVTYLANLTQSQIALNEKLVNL
Method in brief: as §1

EIF3H = EIF3H (UniProt O15372)
Chain of EIF3H (O15372 whole entry): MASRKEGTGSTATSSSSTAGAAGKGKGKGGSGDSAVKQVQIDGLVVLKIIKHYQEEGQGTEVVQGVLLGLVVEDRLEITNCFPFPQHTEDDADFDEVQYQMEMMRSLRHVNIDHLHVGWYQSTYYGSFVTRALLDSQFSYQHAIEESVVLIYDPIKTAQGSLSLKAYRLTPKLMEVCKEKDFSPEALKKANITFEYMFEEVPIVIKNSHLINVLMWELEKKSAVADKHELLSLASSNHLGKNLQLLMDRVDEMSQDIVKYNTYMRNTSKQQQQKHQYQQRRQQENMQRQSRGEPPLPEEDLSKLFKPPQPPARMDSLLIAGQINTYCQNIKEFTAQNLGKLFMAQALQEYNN
Method in brief: as §1

FAM105A = biological target: T3, FAM105A (UniProt Q9NUU6)
T3 sequence (whole entry): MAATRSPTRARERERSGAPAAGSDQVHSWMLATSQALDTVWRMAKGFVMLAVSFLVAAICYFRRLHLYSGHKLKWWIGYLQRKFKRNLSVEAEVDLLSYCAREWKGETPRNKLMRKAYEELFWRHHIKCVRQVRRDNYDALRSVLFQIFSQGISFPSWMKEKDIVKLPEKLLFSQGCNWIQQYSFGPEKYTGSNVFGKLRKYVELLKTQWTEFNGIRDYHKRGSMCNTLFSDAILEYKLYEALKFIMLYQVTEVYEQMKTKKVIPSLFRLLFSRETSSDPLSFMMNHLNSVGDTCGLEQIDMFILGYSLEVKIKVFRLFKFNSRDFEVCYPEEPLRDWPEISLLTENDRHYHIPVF
Method in brief: as §1

OTUB1 = OTUB1 (UniProt Q96FW1)
Chain of OTUB1 (Q96FW1 whole entry): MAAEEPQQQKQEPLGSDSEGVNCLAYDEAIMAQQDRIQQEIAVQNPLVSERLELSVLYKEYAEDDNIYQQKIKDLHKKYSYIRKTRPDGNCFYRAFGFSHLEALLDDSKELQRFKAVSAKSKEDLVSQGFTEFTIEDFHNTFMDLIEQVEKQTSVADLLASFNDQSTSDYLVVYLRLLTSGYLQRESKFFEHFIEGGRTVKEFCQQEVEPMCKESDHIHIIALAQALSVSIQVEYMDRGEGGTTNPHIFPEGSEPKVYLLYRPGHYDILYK
Method in brief: as §1

OTUD4 = biological target: T4, OTUD4 (UniProt Q01804)
T4 sequence (whole entry): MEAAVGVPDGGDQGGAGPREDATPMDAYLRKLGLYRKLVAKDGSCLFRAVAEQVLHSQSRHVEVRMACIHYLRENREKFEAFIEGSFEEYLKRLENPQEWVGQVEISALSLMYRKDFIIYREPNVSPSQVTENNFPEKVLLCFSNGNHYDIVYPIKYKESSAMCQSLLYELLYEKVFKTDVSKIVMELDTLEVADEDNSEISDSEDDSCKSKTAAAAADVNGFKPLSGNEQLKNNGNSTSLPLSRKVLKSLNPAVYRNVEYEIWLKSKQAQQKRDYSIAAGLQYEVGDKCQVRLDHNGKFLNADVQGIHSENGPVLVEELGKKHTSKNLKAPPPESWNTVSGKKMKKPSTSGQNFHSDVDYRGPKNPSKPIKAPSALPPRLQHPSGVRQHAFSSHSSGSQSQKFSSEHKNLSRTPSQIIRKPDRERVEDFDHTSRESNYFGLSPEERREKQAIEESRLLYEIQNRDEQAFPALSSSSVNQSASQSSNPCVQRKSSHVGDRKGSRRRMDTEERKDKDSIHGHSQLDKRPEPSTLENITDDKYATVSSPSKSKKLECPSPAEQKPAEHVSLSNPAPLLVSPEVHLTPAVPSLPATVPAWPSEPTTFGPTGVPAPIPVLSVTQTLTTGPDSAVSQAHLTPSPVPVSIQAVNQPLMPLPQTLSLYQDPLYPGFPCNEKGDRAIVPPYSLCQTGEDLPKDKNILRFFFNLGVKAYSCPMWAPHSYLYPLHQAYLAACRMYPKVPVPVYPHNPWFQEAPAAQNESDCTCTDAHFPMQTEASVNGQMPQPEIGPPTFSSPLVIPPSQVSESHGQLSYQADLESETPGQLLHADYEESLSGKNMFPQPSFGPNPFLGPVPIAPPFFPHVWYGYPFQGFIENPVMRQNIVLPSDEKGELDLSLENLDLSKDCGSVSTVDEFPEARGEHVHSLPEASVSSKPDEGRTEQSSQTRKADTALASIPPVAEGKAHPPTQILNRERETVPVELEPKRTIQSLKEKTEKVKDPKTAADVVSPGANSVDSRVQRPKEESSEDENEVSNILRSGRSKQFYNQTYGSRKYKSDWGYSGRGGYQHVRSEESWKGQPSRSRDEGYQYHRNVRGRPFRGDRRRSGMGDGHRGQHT
Method in brief: as §1

OTUD5 = biological target: T5, OTUD5 (UniProt Q96G74)
T5 sequence (whole entry): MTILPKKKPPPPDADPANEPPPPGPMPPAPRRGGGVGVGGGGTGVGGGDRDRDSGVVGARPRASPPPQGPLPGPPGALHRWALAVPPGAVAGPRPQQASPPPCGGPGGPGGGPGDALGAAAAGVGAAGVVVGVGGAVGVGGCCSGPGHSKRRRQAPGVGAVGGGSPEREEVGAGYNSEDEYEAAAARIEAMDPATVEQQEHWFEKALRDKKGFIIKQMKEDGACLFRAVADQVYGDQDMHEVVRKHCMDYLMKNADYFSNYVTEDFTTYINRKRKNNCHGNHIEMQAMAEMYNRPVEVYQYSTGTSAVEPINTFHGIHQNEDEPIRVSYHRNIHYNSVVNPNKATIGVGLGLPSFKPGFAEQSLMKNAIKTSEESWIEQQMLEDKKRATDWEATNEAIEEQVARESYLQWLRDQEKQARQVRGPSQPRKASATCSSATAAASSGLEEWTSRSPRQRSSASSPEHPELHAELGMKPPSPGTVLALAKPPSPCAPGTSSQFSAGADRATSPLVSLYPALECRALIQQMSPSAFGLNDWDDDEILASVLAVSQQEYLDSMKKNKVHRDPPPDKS
Method in brief: as §1

Measured: log2 ratio of Biotin-Ahx-Ub-VS probe labelling

CN(C(=O)CCl)c1nc2ccccc2s1
inactive: ALG13 0.217 | ATXN3 -0.82 | BAP1 -0.457 | EIF3F -0.117 | EIF3H 0.0319 | FAM105A 0.108 | OTUB1 -0.597 | OTUD4 -0.0109
active: OTUD5 -1.02
